Laboratory results reported in PubChem BioAssay AID1979 (Broad Institute, 2009).
The whole screen tested about 300,000 compounds, of which about 1,700 (0.57%) were called active. Inconclusive results (about 2%) are left out. Many of the other results were omitted from the sample, so actives are more common in it than they were. A number with no mark means an inactive call.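 How the source made its calls: active means growth inhibition above about 58% in most replicates (limit read from the data, passing the limit was not always enough); inconclusive means exactly half the replicates above a set limit; inactive means most replicates below a set limit.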

Test: Candida growth reduction under fluconazole – CaCi-2 strain, Alamar Blue fluorescence, primary screen (AID 1979);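 further: all wells also contain fluconazole at 8 µg/ml as a sub-toxic cotreatment; 0% = median of DMSO wells and 100% = median of geldanamycin control wells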
Settings: C. albicans CaCi-2 (fluconazole-resistant clinical isolate) + fluconazole, 48 h, active compounds read high, concentration not given here
`O=C(NCCC1CCCCN1S(=O)(=O)c1cccs1)C(=O)Nc1ccc(F)cc1F` (stereo not given) gave a growth inhibition of 7.39%.
`Cc1nn(-c2ccccc2)c(C)c1NC(=O)COC(=O)c1cc(Cl)ccc1O` gave a growth inhibition of -3.39%.
For `O=C(Nc1ccc(Br)cn1)c1ccc([N+](=O)[O-])o1`, the growth inhibition was 18.1%.
`CCCn1c(C)cc(/C=C(\C#N)C(=O)OCC(=O)N(C)c2c(N)n(Cc3ccccc3)c(=O)[nH]c2=O)c1C` gave a growth inhibition of -1.38%.
`Cc1nc2ccccn2c(=O)c1NC(=O)c1cccs1` gave a growth inhibition of 0.647%.
For `O=C(Nc1ccccc1Cl)/C(Cl)=C(\Cl)S(=O)c1ccccc1` (stereo not given), the growth inhibition was 81.7% (active).
With `NC(N)=N/N=C/c1ccc(OCc2ccc(Cl)cc2Cl)cc1` the growth inhibition was 123% (active).
With `CC1CCCCN1S(=O)(=O)c1ccc(C(=O)Nc2nnc(-c3cccs3)o2)cc1` (stereo not given) the growth inhibition was 95.4% (active).
With `CCn1c(=O)c([N+](=O)[O-])c(NCc2ccc3c(c2)OCO3)c2ccccc21` the growth inhibition was 18.7%.
Work on `COc1ccc2oc(C(=O)OCC(=O)N(CC(C)C)c3c(N)n(Cc4ccccc4)c(=O)[nH]c3=O)c(C)c2c1` yielded a growth inhibition of 5.5%.
Compound `NNC(=O)C1CCCn2c1nc1sc3c(c1c2=O)CCCC3` (stereo not given) has a growth inhibition of 2.28%.
With `O=C(NNC(=O)c1ccc(Cl)cc1Cl)c1cccs1` the growth inhibition was -3.73%.
Compound `O=[N+]([O-])c1ccc(N/N=C/c2ccccc2)cc1` has a growth inhibition of -28.5%.
Compound `CCNS(=O)(=O)c1ccc(NC(=O)Nc2cccc(C(F)(F)F)c2)cc1` has a growth inhibition of -8.1%.
`O=C(Nc1cccc2c1CCCC2)c1ccc(F)cc1` gave a growth inhibition of -3.5%.
Compound `Cc1ccc(-c2nnn(CC(=O)N(CCO)C(C(=O)NC(C)(C)C)c3ccncc3)n2)cc1` (stereo not given) has a growth inhibition of -7.13%.
In the case of `C[C@@H]1C[C@@H]2O[C@H]2/C=C\C=C\C(=O)Cc2c(Cl)c(O)cc(O)c2C(=O)O1`, the growth inhibition is reported as 84.1% (active).
In the case of `CC1(C)CC(N2CCN(C(c3ccccc3)c3ccccc3)CC2)=CC(=[N+]2CCCCC2)C1`, the growth inhibition is reported as 95.7% (active).
With `N[C@@H](Cc1ccccc1)C(=O)N1CCC(C(=O)NCC(=O)Nc2ccc(F)cc2)CC1` the growth inhibition was -10.4%.
For `O=c1c(-c2cccc(Cl)c2)c[nH]n1-c1ccccc1`, the growth inhibition was 0.955%.
`COc1ccccc1N1CCN(C(=O)c2cc(=O)c3cc(C)cc(C)c3o2)CC1` showed a growth inhibition of 4.61%.
`COc1cnn(-c2ccc([N+](=O)[O-])cc2)c(=O)c1Cl` gave a growth inhibition of -11.1%.
`Cc1ccc(N(C(=O)CNC(=O)c2ccco2)C(C(=O)NC2CCCC2)c2ccncc2)cc1` (stereo not given) gave a growth inhibition of -17%.
Work on `Cc1csc(SCC(=O)Nc2sccc2C#N)n1` yielded a growth inhibition of 4.45%.
In the case of `Cc1nc2c(c(C)nn2-c2ccccc2)c(C)c1C`, the growth inhibition is reported as 1.68%.
Work on `COc1ccc(C2=NN(C(C)=O)C(c3ccccc3)C2)cc1` (stereo not given) yielded a growth inhibition of -6.81%.
For `Cc1ccccc1-n1c(SCC(=O)NCc2cccs2)nnc1-c1ccncc1`, the growth inhibition was 8.03%.
Work on `COc1ccccc1C(=O)COC(=O)CSCC(=O)Nc1cc(C)on1` yielded a growth inhibition of 0.143%.
With `COc1ccc(C(=O)NNC(=S)NC(=O)c2ccccc2[N+](=O)[O-])cc1` the growth inhibition was 5.98%.
`CCOC(=O)c1c(C)[nH]c(C(=O)OCC(=O)N2CCCC2=O)c1C` gave a growth inhibition of -3.16%.
`Cc1cccc(NC(=O)CN2C(=O)c3ccccc3C2=O)c1C` showed a growth inhibition of -5.98%.
In the case of `COC(=O)Cc1cc(=O)n(-c2nc3ccccc3s2)[nH]1`, the growth inhibition is reported as 93.5% (active).
`Cc1ccn2c(=O)c(NC(=O)c3cccc4ccccc34)c(C)nc2c1` gave a growth inhibition of 1.1%.
With `Cc1ccc(NNC(=O)c2c(F)cccc2Cl)cc1Cl` the growth inhibition was 3.83%.
Compound `Cc1ccc(CC(=O)N(C)CC(=O)N(CC(C)C)c2c(N)n(CC(C)C)c(=O)[nH]c2=O)cc1C` has a growth inhibition of 1.58%.
In the case of `O=C(COC(=O)c1cccs1)Nc1ccccc1Cl`, the growth inhibition is reported as 7.55%.
Work on `COc1cccc(C(=O)NNC(=O)/C=C/c2ccccc2)c1` yielded a growth inhibition of -14.4%.
Compound `COc1ccccc1/C=N\Nc1cc(C)nc(-n2nc(C)cc2C)n1` has a growth inhibition of 2.71%.
For `O=C(N/N=C/c1cc([N+](=O)[O-])ccc1O)/C(=C\c1cccs1)NC(=O)c1ccccc1`, the growth inhibition was 116% (active).
In the case of `Cc1ccc(N2CC(C(=O)Nc3cc(Cl)ccc3-n3cncn3)CC2=O)cc1` (stereo not given), the growth inhibition is reported as -4.63%.
`Cc1ccc(C)c(NC(=O)COC(=O)Cn2c(C)csc2=O)c1` showed a growth inhibition of -4.71%.
With `O=C(NCCC1CCCCN1S(=O)(=O)c1ccccc1)C(=O)NCC1CCCO1` (stereo not given) the growth inhibition was -4.24%.
`Oc1ccccc1/C=N/n1c(-c2cccs2)n[nH]c1=S` showed a growth inhibition of -0.357%.
In the case of `Cc1cccc(NC(=O)c2ccc([N+](=O)[O-])o2)c1`, the growth inhibition is reported as 83.3% (active).
For `Cc1cccc(COc2ccccc2/C=N/Nc2ccc([N+](=O)[O-])cc2)c1`, the growth inhibition was 91.8% (active).
`Nc1c(C(=O)Nc2ccc3c(c2)OCCO3)nnn1Cc1ccccc1` gave a growth inhibition of 9.7%.
`O=C(NCCN1CCOCC1)Nc1cccc(Cl)c1` showed a growth inhibition of 10.7%.
For `Oc1c(CN2CCN(c3ccc(F)cc3)CC2)cc(Cl)c2cccnc12`, the growth inhibition was 112% (active).
In the case of `COc1cccc(/C=N/NC(=O)c2[nH]nc3c2CCc2ccccc2-3)c1O`, the growth inhibition is reported as 89.9% (active).
With `Cc1cccc(C2c3[nH]c4ccccc4c3CCN2C(=O)c2cc(-c3cccn3C)n[nH]2)n1` (stereo not given) the growth inhibition was 79.7% (active).
In the case of `Nc1cc(N)nc(SCc2cccc(F)c2)n1`, the growth inhibition is reported as 93.5% (active).
With `Cc1nnc(N/N=C/C2CC=CCC2)[nH]c1=O` (stereo not given) the growth inhibition was -10.8%.
Compound `Cc1ccc(NC(=O)c2cnc(SCC(=O)NCC3CCCO3)n(C)c2=O)cc1` (stereo not given) has a growth inhibition of -0.731%.
With `COc1ccc(C(=O)NC(=S)NNC(=O)c2c(-c3ccccc3)noc2C)cc1` the growth inhibition was 32.7%.
For `OC(CNCC1CCCO1)Cn1c2ccc(Br)cc2c2cc(Br)ccc21` (stereo not given), the growth inhibition was 101% (active).
`Cc1ccc(Nc2c3c(nc4ccccc24)CCC3)cc1` showed a growth inhibition of 70.5%.
In the case of `Cc1ccc(N=C2SCCCN2C(=O)c2cccc(N3C(=O)CCC3=O)c2)cc1Cl`, the growth inhibition is reported as -7.25%.
`COc1ccc(/C=N/Nc2ncnc3sc4c(c23)CCCC4)cc1O` gave a growth inhibition of 18.5%.
In the case of `CCN(CC(=O)Nc1cccc(S(=O)(=O)N2CCCCC2)c1)Cc1ccccc1`, the growth inhibition is reported as -0.00245%.
Compound `Cc1ccc(C(=O)NNC(=O)C(C)Oc2ccc3ccccc3c2)o1` (stereo not given) has a growth inhibition of -0.807%.
Work on `COc1ccc(S(=O)(=O)NCCCc2ccccc2)cc1` yielded a growth inhibition of -3.19%.
With `COc1ccccc1C(=O)NC(=O)COC(=O)c1ccco1` the growth inhibition was 8.59%.
In the case of `Cc1cc(C(=O)NNC(=S)NC(C)c2ccccc2)cs1` (stereo not given), the growth inhibition is reported as 12.8%.
In the case of `COc1cc(/C=C(\C#N)c2nc3ccccc3[nH]2)ccc1O`, the growth inhibition is reported as 76.5% (active).
`O=[N+]([O-])c1ccc(O)c(/C=N/Nc2ccccc2[N+](=O)[O-])c1` gave a growth inhibition of -1.45%.
Compound `CCOC(=O)c1c(-c2ccccc2)oc2cc(Br)c(O)cc12` has a growth inhibition of 15.1%.
Compound `O=C(NCCN1CCOCC1)c1cc(-c2cccs2)nc2ccccc12` has a growth inhibition of -3.11%.
With `COc1ccc(OC)c(NC(=O)CSc2nc(-c3ccccc3)cc(=O)[nH]2)c1` the growth inhibition was 55%.
In the case of `CCOc1ccc(-n2c(O)c(/C=N/Nc3nc(C)cc(C)n3)c3ccccc3c2=O)cc1`, the growth inhibition is reported as 113% (active).
Compound `Brc1cnc2ccccc2c1N1CCCCC1` has a growth inhibition of 0.784%.
Work on `Cc1noc(C)c1COc1ccccc1C(=O)N(C)CC(=O)Nc1cccc(F)c1` yielded a growth inhibition of 3.18%.
Compound `Cc1ccc(C)c(N2CCN(C(=O)Cn3ncn4cccc4c3=O)CC2)c1` has a growth inhibition of -9.35%.
`O=C(COc1ccc2c3c(c(=O)oc2c1)CCC3)NC1CCCCC1` showed a growth inhibition of 13.6%.
In the case of `COc1ccc2cc(S(=O)(=O)Nc3ccccn3)ccc2c1`, the growth inhibition is reported as -0.283%.
With `Cc1cc(NC(=O)C(C)SCC(=O)Nc2ccccc2N2CCCCC2)no1` (stereo not given) the growth inhibition was 1.22%.
Compound `COc1ccc(C(=O)NCCCN2CCOCC2)cc1Br` has a growth inhibition of -0.331%.
In the case of `Cc1ccc(-c2cc(C(=O)NC3CCN(Cc4ccccc4)CC3)c3ccccc3n2)cc1`, the growth inhibition is reported as 2.43%.
`CC(=O)Nc1ccc(NC(=O)COc2ncnc3ccccc23)cc1` gave a growth inhibition of -12.4%.
Work on `CCC(C)N(C(=O)COC(=O)c1nc(Cl)ccc1Cl)C1CCS(=O)(=O)C1` (stereo not given) yielded a growth inhibition of -0.955%.
`Nc1cc(N)nc(SCc2ccc(Cl)cc2)n1` gave a growth inhibition of 12.7%.
Compound `CCc1ccc2nc3sc(C(=O)Nc4nnc(CC)s4)c(N)c3cc2c1` has a growth inhibition of 44%.
In the case of `O=C(N/N=C/c1sc(N2CCCCC2)nc1-c1cccs1)c1cccnc1`, the growth inhibition is reported as 94.5% (active).
Compound `COc1ccc(C(=O)OCC(=O)Nc2ccc3[nH]c(=O)[nH]c3c2)c(OC)c1OC` has a growth inhibition of -6.2%.
For `Cc1ccc(CCN2CC(C(=O)NCCc3ccccc3)CC2=O)cc1` (stereo not given), the growth inhibition was -6.78%.
For `O=C(NCC(=O)N(CC1CCCO1)C(C(=O)NC1CCCCC1)c1ccccc1)c1ccco1` (stereo not given), the growth inhibition was 103% (active).
For `COc1ccc(C(=O)NNC(=S)NC(=O)c2ccccc2)cc1`, the growth inhibition was 96.8% (active).
`CCOc1ccc(S(=O)(=O)NCCC(=O)NCC(C)(C)N2CCOCC2)cc1` gave a growth inhibition of -1.97%.
With `COCCOC(=O)C1=C(C)NC(=O)NC1c1cc2c(cc1Br)OCO2` (stereo not given) the growth inhibition was -1.28%.
In the case of `CN(CC(=O)Nc1cccc(F)c1)C(=O)C1=COCCO1`, the growth inhibition is reported as -19.9%.
For `CC[n+]1cc(C)ccc1/C=C/c1ccc(N(C)C)cc1`, the growth inhibition was 79.2% (active).
